# Assay: inhibitors of T. brucei MetRS aminoacylation, late-stage follow-up, biochemical, radioactivity, round 1 (AID 743060)
# Conditions: purified enzyme, radiolabel aminoacylation, scintillation, 2 h; at 10 µM; stronger effect = higher value
row,SMILES,inhibition
1,O=C(Cn1cc(C(=O)C(=O)N2CCOCC2)c2ccccc21)NCc1ccccc1,16.7%
2,O=C(NCCc1nc2ccccc2[nH]1)c1ccc(Cl)c([N+](=O)[O-])c1,99.6%
3,CCN(CC)C(=O)C(=O)c1cn(CC(=O)Nc2cccc(OC)c2)c2ccccc12,86.4%
4,O=C1CC(NCCc2ccccc2)C(=O)N1c1ccc(Br)cc1 (stereo not drawn),-9%
5,O=C(Cn1cc(C(=O)COc2ccccc2)c2ccccc21)Nc1cccc(C(F)(F)F)c1,-11.8%
6,CCN(CC)C(=O)C(=O)c1cn(CC(=O)Nc2ccccc2OC)c2ccccc12,-11.4%
7,Cc1ccc2[nH]c3nc(SCC(=O)Nc4ccc(C(F)(F)F)cc4)nnc3c2c1,15.1%
8,O=C(NCc1nc2ccccc2[nH]1)C1=C[C@@H](c2ccc3c(c2)OCO3)C[C@@H](OCCCCO)O1,93.7%
9,CCO[C@H]1OC(C(=O)NCc2nc3ccccc3[nH]2)=C[C@@H](c2ccc(Br)cc2)[C@@H]1CCCO,81.6%
10,O=C1CC(SCc2nc3ccccc3[nH]2)C(=O)N1c1cccc(Cl)c1 (stereo not drawn),52.6%
11,COc1ccc(CCN(C(=O)c2cccc(F)c2)C2CC(=O)N(c3ccc(Br)cc3)C2=O)cc1 (stereo not drawn),-7.62%
12,O=C(Cn1cc(C(=O)C(=O)N2CCOCC2)c2ccccc21)Nc1cccc(C(F)(F)F)c1,100%
13,O=C(NCc1nc2ccccc2[nH]1)C1=C[C@@H](C2CC2)C[C@@H](OCc2ccc(CO)cc2)O1,93.6%
14,O=C(NCc1nc2ccccc2[nH]1)C1=C[C@@H](c2ccc(Br)cc2)C[C@@H](OCc2ccc(CO)cc2)O1,97.6%
15,CC(=O)c1cn(CC(=O)Nc2cccc(C(F)(F)F)c2)c2ccccc12,39.3%
16,CN1CC(=O)N2C(c3cccc([N+](=O)[O-])c3)c3[nH]c4ccccc4c3C[C@H]2C1=O (stereo partly drawn),96.7%
17,CCN(CC)C(=O)C(=O)c1cn(CC(=O)Nc2cccc(C(F)(F)F)c2)c2ccccc12,99.5%
18,O=C(CN1CCSC1=NCc1ccccc1)c1ccc(Cl)c(Cl)c1,28%
